Rows were chosen to be rich in hits. Some 7.2% of all compounds tested hit in one or more screens of this group.
Efflux pump inh: blocks antifungal efflux pumps in multiplex yeast assay; S. cerevisiae Candida pump triplex, Nile Red efflux; inhibition, % at 10 µM; hit rate 0.44% among 330,000; AID 485275;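 active means plate passing quality check with inhibition over a set limit, or well fluorescence over plate mean plus 4 SD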;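 further: Nile Red retained in pooled yeast measured as flow cytometry median fluorescence; higher means more Nile Red kept so more efflux inhibition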
AHR activator: activators of human aryl hydrocarbon receptor; AHR-responsive luciferase reporter cells, luminescence; activation, % at 5 µM; hit rate 2.5% among 320,000; AID 2796; in the data active means activation above about 47%
Target sequence (P35869 whole entry, looked up): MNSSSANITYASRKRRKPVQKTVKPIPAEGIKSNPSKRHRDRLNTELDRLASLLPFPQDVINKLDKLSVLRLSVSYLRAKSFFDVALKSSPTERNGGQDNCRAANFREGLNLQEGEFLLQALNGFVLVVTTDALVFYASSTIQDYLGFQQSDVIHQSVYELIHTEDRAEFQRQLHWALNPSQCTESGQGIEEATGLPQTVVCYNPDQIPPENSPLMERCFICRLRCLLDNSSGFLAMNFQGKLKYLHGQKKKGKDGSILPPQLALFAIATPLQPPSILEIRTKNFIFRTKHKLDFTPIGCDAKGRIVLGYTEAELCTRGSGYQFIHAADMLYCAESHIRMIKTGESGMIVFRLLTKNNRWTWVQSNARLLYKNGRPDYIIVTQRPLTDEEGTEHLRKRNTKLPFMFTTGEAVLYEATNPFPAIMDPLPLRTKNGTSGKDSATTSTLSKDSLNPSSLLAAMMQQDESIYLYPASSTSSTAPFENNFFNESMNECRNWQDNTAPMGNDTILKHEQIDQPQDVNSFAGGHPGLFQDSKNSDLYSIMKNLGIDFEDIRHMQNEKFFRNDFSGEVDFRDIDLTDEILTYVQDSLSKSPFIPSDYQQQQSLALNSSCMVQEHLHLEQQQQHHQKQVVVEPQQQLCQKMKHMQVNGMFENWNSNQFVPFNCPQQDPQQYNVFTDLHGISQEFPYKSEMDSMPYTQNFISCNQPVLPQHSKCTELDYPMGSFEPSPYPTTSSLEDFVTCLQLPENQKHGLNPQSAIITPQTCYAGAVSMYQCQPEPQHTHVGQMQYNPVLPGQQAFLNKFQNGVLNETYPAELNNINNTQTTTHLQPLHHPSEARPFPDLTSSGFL
Mot1-301 SUMO: inhibitors of SUMOylation pathway: yeast Mot1-301 growth rescue. S. cerevisiae Mot1-301 growth rescue, ATP luminescence, 38.5C; percent above DMSO median, 100 means doubled. growth rescue, % at 18.8 µM. hit rate 1% among 320,000. AID 2716;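 active means every valid replicate shows activation above 250% relative to neutral control wells; inactive means the rest, any valid replicate at or below 250%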
VLA-4 inh: inhibition in a human VLA-4 binding assay; VLA-4 expressing cells, ligand binding flow cytometry; inhibition, % (about 7 µM as worked out from the volumes in the protocol); hit rate 0.2% among 330,000; AID 2557; in the data active means inhibition above about 50%
A1 inh: inhibitors of the anti-apoptotic protein A1, read as caspase activation | caspase activation, % (test concentration not listed) | MEF A1-2A-BIM cells, Caspase-Glo 3/7 luminescence, 3 h; percent of clofoctol response, vehicle zero | hit rate 0.066% among 330,000 | AID 2462;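 active means over half of replicate activation scores above 10%, or exactly half above 10 with the replicate mean above 10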
ALR H2O2 inh: blocks human ALR sulfhydryl oxidase activity; hit rate 3.8% among 290,000; inhibition, % (concentration not given with the values); purified ALR, DTT oxidation, H2O2 HRP-luminol luminescence; P55789;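 active means mean replicate inhibition above about 79%, with every replicate also reaching it, limit read from the data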
Of the large screens only hits and unclear results are named; the others gave an inactive call.

CN(Cc1ccc(C(F)(F)F)cc1)C(=O)C1CC(=O)N(Cc2ccco2)C1 (stereo not given)	none (no result: ALR H2O2 inh)
CC(C)(C)C(=O)Cn1c(=N)n(Cc2ccccc2)c2ccccc21	none
O=C(Nc1ccncc1)c1cc(S(=O)(=O)N2CCCC2)ccc1Cl	none
COc1cc(-c2nc3ccccn3c2/N=C/c2ccccc2)ccc1O	ALR H2O2 inh 84
COc1ccc(NC(=O)COC(=O)c2cc(OC)c(OC)c(OC)c2)c([N+](=O)[O-])c1	none
Cc1cc(NC(=O)CSCC(=O)N(c2cccc(Cl)c2)C(C(=O)NC2CCCCC2)c2ccc(O)c(O)c2)no1 (stereo not given)	ALR H2O2 inh 99.0
CCCC(=O)Nc1ccc(N2CCOCC2)cc1	none
CN(CC(=O)NCc1ccccc1)S(=O)(=O)c1cnc[nH]1	none
COc1ccc(-c2cc(C(=O)N3CCN(c4ncccn4)CC3)c3ccccc3n2)cc1OC	none
CC(C)Cn1c(-c2ccncc2)n[nH]c1=S	ALR H2O2 inh 87
CCCN1C(=O)c2ccccc2NC1c1ccc(O)c(OCC)c1 (stereo not given)	ALR H2O2 inh 86.0
CCOc1ccc(-n2c(SCC(=O)O)nc3sc4c(c3c2=O)CCCC4)cc1	none
COc1cccc2c(N/N=C/c3ccc(O)c(O)c3)cc(C)nc12	ALR H2O2 inh 99
COc1cccc(OCc2cc(C(=O)N3CCN(C)C(c4ccccc4)C3)no2)c1 (stereo not given)	none
CCCCn1c(N)c(N(CCOC)C(=O)C2CC(=O)N(Cc3ccco3)C2)c(=O)[nH]c1=O (stereo not given)	none
Cc1ccc(-c2nc(CN(C)C(C3CC3)C3CC3)c(C)o2)cc1	Mot1-301 SUMO 316.4
O=C(NCCCn1ccnc1)c1c(F)cccc1F	none
CC(=O)Nc1c(O)nc(SCC(=O)Nc2sc3c(c2C#N)CCCCCC3)[nH]c1=O	ALR H2O2 inh 98.0
Cc1cc(C(=O)N2CCN(c3ccccc3O)CC2)c(C)o1	ALR H2O2 inh 98
O=C(NCC(=O)N1CCN(c2ccccc2)CC1)c1cccs1	ALR H2O2 inh 96.1
CCOc1ccc(OCCC(=O)OC(C)C(=O)Nc2ccc(C(C)=O)cc2)cc1 (stereo not given)	none
CC1CCc2[nH]c3ccc(C(=O)NCCCOC(C)C)cc3c2C1 (stereo not given)	none
CC(=O)Nc1ccc(S(=O)(=O)Nc2nc3ccccc3nc2Nc2ccc(C(=O)O)c(O)c2)cc1	ALR H2O2 inh 98
CCOC(=O)/C(=N\Nc1cc(Cl)ccc1Cl)N1CCOCC1	ALR H2O2 inh 97.6
CCNc1nc(Nc2ccc(C)c(Cl)c2)c2cnn(C)c2n1	AHR activator 53.8 (no result: ALR H2O2 inh)
Oc1c(Br)cc(Cl)cc1C=Nc1ccc(N2CCOCC2)cc1	none
N#C/C(=C\c1cccc([N+](=O)[O-])c1)C(=O)Nc1cccnc1	ALR H2O2 inh 97
O=C(CCN1CCC(c2ccccc2)C1)c1cccs1 (stereo not given)	none
COC(=O)CSc1nnc(C)n1-c1ccc(C)cc1	none
CC(C)NC(=O)N(C)C[C@H]1Oc2ccc(NS(=O)(=O)c3ccccc3)cc2C(=O)N([C@H](C)CO)C[C@@H]1C	none
Cn1cccc1C(=O)OCC(=O)Nc1ccc2c(c1)OCCO2	none
O=C(CSc1ncccc1-c1nc2ccccc2[nH]1)NC1CC1	none
COc1ccccc1N=Nc1ccc(N)c(C)c1	AHR activator 60
CC(OC(=O)c1nccnc1N)C(=O)Nc1ccc(S(=O)(=O)N2CCCC2)cc1 (stereo not given)	none (no result: ALR H2O2 inh)
COc1ccc(S(=O)(=O)Cc2ccc(C(=O)N3CCc4ccccc4C3)o2)cc1	ALR H2O2 inh 96.7
O=C(N/N=C/c1ccc(-c2ccccc2[N+](=O)[O-])o1)[C@H]1C[C@@H]1c1ccccc1	AHR activator 69
CC1CCN(C(C(=O)Nc2ccc3c(c2)OCO3)c2ccccc2)CC1 (stereo not given)	AHR activator 48
CC(=O)Nc1ccc(NC(=S)NC(=O)c2oc3ccccc3c2C)cc1	none
COCCNC(=O)c1onc(CSc2ccc(C)c(C)c2)c1C(=O)O	ALR H2O2 inh 90.4
CC(=O)Oc1ccc(C(=O)c2ccccc2)c(OC(C)=O)c1	ALR H2O2 inh 98.2
CCN(c1ccc(NC(=O)COC(=O)c2cccs2)cc1)C(C)C	ALR H2O2 inh 98.8
O=C(CN1C(=O)/C(=C/c2ccccc2)SC1=S)Nc1cccnc1	none
CC1CN(c2ccc(NC(=S)Nc3ccc(N4CC(C)OC(C)C4)cc3)cc2)CC(C)O1 (stereo not given)	ALR H2O2 inh 97
CCN(CC)c1ccc(/C=C2/C(=O)ON=C2C)cc1	none
CC(C)CNC(=O)COC(=O)c1cc(S(=O)(=O)N2CCCCC2)ccc1N1CCOCC1	Mot1-301 SUMO 277
CCOC(=O)c1c(/N=C/C2=C(O)CC(C)(C)CC2=O)sc(C(C)=O)c1C	none (no result: Mot1-301 SUMO)
COc1cc(C)c(NC(=O)c2cc(C3CC3)nc3c2cnn3C(C)C)cc1OC	none
CC(C)Cn1c(-c2ccc(F)cc2)n[nH]c1=S	none
COc1cccc(C(C(=O)NC(C)(C)C)N(C(=O)CCC(=O)Nc2cc(C)on2)c2ccc3c(c2)OCCO3)c1OC (stereo not given)	none
COCCCNC(=O)c1ccc2c(=O)n(CC3CCCO3)c(=S)[nH]c2c1 (stereo not given)	ALR H2O2 inh 87
S=c1[nH]nc(-c2ccccn2)n1/N=C/c1c(Cl)cccc1Cl	none (no result: ALR H2O2 inh)
Cc1ccc(N=c2oc3cc(O)ccc3cc2C(N)=O)cc1	ALR H2O2 inh 96 (no result: Mot1-301 SUMO)
Cc1ccnc(NS(=O)(=O)c2ccc(-n3cccn3)cc2)c1	none
O=C(NN=Cc1ccc(O)cc1)c1ccccc1NS(=O)(=O)c1cccs1	ALR H2O2 inh 99
C=CCSc1nc2sc3c(c2c(=O)n1CC)CCc1ccccc1-3	AHR activator 56.3
CCOc1ccccc1N1CN(CC)CNC1=S	Mot1-301 SUMO 355
CC/C(C)=N/Nc1nc(-c2cc3cccc(OC)c3oc2=O)cs1	ALR H2O2 inh 98
Cn1ncc(Br)c1C(=O)Nc1ccc(Br)cn1	AHR activator 175
O=C(Nc1ccc(O)cc1)C1CCCO1 (stereo not given)	ALR H2O2 inh 99.3
O=C(CCNS(=O)(=O)c1ccc(Br)s1)Nc1ccc(Cl)cc1	none
COc1cccc(N2C(=O)Nc3ccc(Br)cc3C2(O)C(=O)NCCN(C)C)c1 (stereo not given)	none
S=C(NCCN1CCOCC1)Nc1ccc(Nc2ccccc2)cc1	ALR H2O2 inh 99.1
COc1ccc(CC(=O)NCc2n[nH]c(=S)n2-c2cccc(C)c2)cc1	none
COc1cccc(N2CCN(C(=O)c3ccc(CS(=O)c4ccc(Cl)cc4)o3)CC2)c1 (stereo not given)	ALR H2O2 inh 87.9
S=c1[nH]nc(-c2ccncc2)n1CC1CCCO1 (stereo not given)	ALR H2O2 inh 93
O=C(CCn1cnc2ccccc21)N/N=C/c1ccc(O)cc1	ALR H2O2 inh 99.3
CN1CCCc2cc(C=O)ccc21	none
Cn1/c(=N/NC(=O)c2ccccc2F)sc2ccccc21	AHR activator 70
Cc1ccc(CNC(=O)C2CCCN2S(=O)(=O)c2ccc(Cl)cc2)cc1 (stereo not given)	none (no result: ALR H2O2 inh)
CCCCn1c(NCCO)nc2ccccc21	ALR H2O2 inh 97.8
COc1ccc(Cl)cc1/C=C/c1ccc2cccc(O)c2n1	AHR activator 66
COc1c(CC=C(C)C)c(O)cc2oc(=O)c3c4ccc(O)cc4oc3c12	none
CSc1ccc(/C=N\NC(=O)CNc2ccc(C)cc2)cc1	none
O=C(C(=O)N1CCOCC1)c1cn(CC(=O)N2CCCCC2)c2ccccc12	none
Cc1cccc(/C=N/n2c(-c3ccccn3)n[nH]c2=S)c1	ALR H2O2 inh 95.4
CCN(CC)CCCCN1c2ccccc2Sc2ccccc21	ALR H2O2 inh 99.0

High-throughput results from PubChem BioAssay.
